Results: PubChem BioAssay (NCATS)
Inconclusive results are not listed. Where a call stands in place of a potency, no number is given. A number with no mark means an inactive call. Active and inactive are the calls of the source. Calls come from the whole dose curve; as a rule, active = well fitted cell-killing curve with a large enough effect; inconclusive = small, poorly fitted or top-dose-only effect, or effect the other way; inactive = no such curve, though single readings can be large or run the other way.

Tests used:
[1] = Viability qHTS for spleen associated tyrosine kinase inhibitor (SYKi) naive MV4-11 cells (AID 1963823); note: nearly all actives have a fitted effect of over 40% in size
Summary of the method: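 SYK inhibitor-naive MV4-11 cells, 500 per well, exposed to compounds for 72 hr at 37 C, 5% CO2. Viability read as CellTiter-Glo luminescence after 10 min at room temperature.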

[2] = Viability qHTS for spleen associated tyrosine kinase inhibitor (SYKi) drug resistant MV4-11 cells (AID 1963824); note: nearly all actives have a fitted effect of over 35% in size
Summary of the method: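 CellTiter-Glo luminescence, read 10 min after reagent addition, reports viability after a 72 hr compound exposure. Cells are an MV4-11 line made resistant to SYK inhibition, seeded at 500 per well onto compound-containing plates.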
Potency is the fitted concentration of half-maximal effect.

For `COc1cc(/C=C/C(=O)OC[C@H]2O[C@@](CO)(O[C@H]3O[C@H](CO)[C@@H](O)[C@H](O)[C@H]3O)[C@@H](OC(=O)/C=C/c3ccc(O)c(OC)c3)[C@@H]2O)ccc1O`, the Potency [1] was “inactive” and the Potency [2] was “inactive”.

With `O=C1Nc2ccc(O)cc2O[C@H]1O[C@@H]1O[C@H](CO)[C@@H](O)[C@H](O)[C@H]1O` the Potency [1] was “inactive” and the Potency [2] was “inactive”.

In the case of `CC(C)Oc1ccc(C(=O)NC(CNC(=O)CN(C)C)Cc2ccc(-c3cn4cccc(C(C)O)c4n3)cc2)cc1Cl` (stereo unspecified), the Potency [1] is reported as 0.13 µM (active) and the Potency [2] is reported as 0.082 µM (active).

In the case of `CC(C)(O)C1CC=C(C(=O)OCC2OC(Oc3c(O)cc(C(=O)O)cc3O)C(O)C(O)C2O)CC1` (stereo unspecified), the Potency [1] is reported as “inactive” and the Potency [2] is reported as “inactive”.

For `Cc1cc(C(=O)Nc2cccc(C(=O)Nc3cccc(C(F)(F)F)c3)c2)on1`, the Potency [1] was “inactive” and the Potency [2] was “inactive”.

In the case of `CS(=O)(=O)c1ccc([C@@H](CC2CCCC2)C(=O)Nc2cnccn2)cc1Cl`, the Potency [1] is reported as 31.6 µM (active) and the Potency [2] is reported as 25.1 µM (active).

With `CC1(C)CC[C@]2(C(=O)O[C@@H]3O[C@H](CO)[C@@H](O)[C@H](O)[C@H]3O)CC[C@]3(C)C(=CCC4[C@@]5(C)CC[C@H](O[C@@H]6O[C@H](C(=O)O)[C@@H](O[C@@H]7O[C@H](CO)[C@@H](O)[C@H](O)[C@H]7O)[C@H](O)[C@H]6O[C@@H]6O[C@H](CO)[C@@H](O)[C@H](O)[C@H]6O)C(C)(C)C5CC[C@]43C)C2C1` (stereo partly specified) the viability (% of control) [1] was 93% [at 9.25 µM] and the viability, % of control [2] was 104% [at 9.25 µM].

For `C=CC(C)(O)CC/C=C(\C)C(=O)O[C@@H]1[C@@H](O)[C@H](OC(C)(C=C)CC/C=C(\C)C(=O)O)O[C@H](CO)[C@H]1OC(=O)/C(C)=C/CCC(C)(O)C=C` (stereo partly specified), the Potency [1] was “inactive” and the Potency [2] was “inactive”.
